Experimental findings from PubChem BioAssay (Tox21) are described below.

“And” between values parts separate entries of the source, which are not always exact repeats. Equal values may be shown once. Records with an inconclusive call do not appear. Some structures have more than one record in an assay (separate samples or runs), and their calls can disagree. The source made the active and inactive calls. Unless noted, calls come from the whole dose curve; as a rule, active = well fitted curve in the direction sought with a large enough effect in the repeat runs; inconclusive = weak or mixed curves; inactive = no such curve, though single readings can be large; an effect the other way counts as inactive or inconclusive.

Test [1] can be described thus: qHTS assay to identify small molecule antagonists of the glucocorticoid receptor (GR) signaling pathway - cell viability counter screen (AID 720693; note: nearly all actives have a fitted effect of over 55% in size). (Quantitative high-throughput screening tests each substance at several concentrations.)
Test [2] can be described thus: qHTS assay for identifying genotoxic compounds that show differential cytotoxicity against isogenic chicken DT40 cell lines with known DNA damage response pathways - wild type cell line (AID 743012). Note: nearly all actives have a fitted effect of over 60% in size. Note: potency is the fitted concentration of half-maximal effect. In outline:
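First, wild type DT40 cells were plated at 300 per well and equilibrated about 0.5 h at 37 C/5% CO2. Next, compounds in DMSO were added and exposure lasted 40 h. Finally, CellTiter-Glo was added for 30 min at room temperature and luminescence recorded.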

Test [3] in a line: qHTS assay to identify small molecule antagonists of the androgen receptor (AR) signaling pathway - cell viability counter screen (AID 743033; note: nearly all actives have a fitted effect of over 45% in size; note: potency is the fitted concentration of half-maximal effect).
Test [4] can be described thus: qHTS assay to identify small molecule antagonists of the androgen receptor (AR) signaling pathway using the MDA cell line - cell viability counter screen (AID 743041; note: nearly all actives have a fitted effect of over 45% in size). In outline: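 Same-well cytotoxicity was assessed by CellTiter-Fluor in MDA-kb2 AR-luc cells after 16 h of compound treatment under R1881 agonism.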
A short description of test [5]: qHTS assay to identify small molecule antagonists of the thyroid receptor (TR) signaling pathway - cell viability counter screen (AID 743064). Note: nearly all actives have a fitted effect of over 50% in size. Note: potency is the fitted concentration of half-maximal effect. In outline: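 Plate GH3.TRE-Luc cells; incubate 4 h at 37 °C; add compound, then T3 to 1 nM final; incubate 23.5 h; add CellTiter-Fluor; incubate 30 min at 37 °C, 5% CO2; read fluorescence.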
Test [6] is described as follows: qHTS assay to identify small molecule antagonists of the thyroid receptor (TR) signaling pathway (AID 743065). Note: nearly all actives have a fitted effect of over 55% in size. Note: potency is the fitted concentration of half-maximal effect. In outline:
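GH3.TRE-Luc rat pituitary cells (two TREs driving luciferase) were dosed with compound, then stimulated with 1 nM T3 (final) for 23.5 h at 37 C. ONE-Glo luminescence was the read-out, with CellTiter-Fluor fluorescence as the cytotoxicity counter-screen.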

In test [7] the test system is thyroid hormone receptor (rat, GH3 cells). The experiment in a line: qHTS assay to identify small molecule agonists of the thyroid receptor (TR) signaling pathway (AID 743066; calls by dose curve; note: potency is the fitted concentration of half-maximal effect).
The nature of test [8]: qHTS assay to identify small molecule antagonists of the estrogen receptor alpha (ER-alpha) signaling pathway using the BG1 cell line - cell viability counter screen (AID 743081).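 Note: compound given together with 17beta-estradiol as the ER stimulus; nearly all actives have a fitted effect of over 45% in size.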
Test [9] concerns the target Aromatase (Homo sapiens) (UniProt P11511). Description: qHTS assay to identify aromatase inhibitors (AID 743083). Note: nearly all actives have a fitted effect of over 55% in size. Note: potency is the fitted concentration of half-maximal effect.
Test [10] can be described thus: qHTS assay to identify aromatase inhibitors - cell viability counter screen (AID 743084).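 Note: cells stimulated with testosterone during compound exposure; nearly all actives have a fitted effect of over 55% in size.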
Test [11] can be described thus: qHTS assay for identifying genotoxic compounds that show differential cytotoxicity against isogenic chicken DT40 cell lines with known DNA damage response pathways - Rev3 mutant cell line (AID 743014). Note: nearly all actives have a fitted effect of over 55% in size. Note: potency is the fitted concentration of half-maximal effect.
The nature of test [12]: qHTS assay to identify small molecule antagonists of the estrogen receptor alpha (ER-alpha) signaling pathway - cell viability counter screen (AID 743074; calls by dose curve;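 note: HEK293 cells carrying ER-alpha-UAS-bla reporter stimulated with 17beta-estradiol; nearly all actives have a fitted effect of over 45% in size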; note: potency is the fitted concentration of half-maximal effect).
The target of test [13] is Estrogen receptor (Homo sapiens) (UniProt P03372). Description: qHTS assay to identify small molecule agonists of the estrogen receptor alpha (ER-alpha) signaling pathway (AID 743075; calls by dose curve;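 note: HEK293 GripTite cells with ER-alpha and UAS-driven beta-lactamase reporter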).
Test [14] has the same target. The experiment in a line: qHTS assay to identify small molecule agonists of the estrogen receptor alpha (ER-alpha) signaling pathway using the BG1 cell line (AID 743079). Note: nearly all actives have a fitted effect of over 20% in size. Note: potency is the fitted concentration of half-maximal effect. As to conditions: BG1Luc4E2 cells, ERE-luciferase agonist, 22 h.
The nature of test [15]: qHTS assay to identify small molecule antagonists of the estrogen receptor alpha (ER-alpha) signaling pathway using the BG1 cell line (AID 743080; calls by dose curve;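 note: BG1 cells stimulated with 17beta-estradiol alongside compound; nearly all actives have a fitted effect of over 25% in size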). In outline:
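Luciferase inhibition measured with ONE-Glo after 30 min at RT in BG1Luc4E2 cells given test compounds and 17beta-estradiol for 21.5 h at 37 C; CellTiter-Fluor viability read in the same wells beforehand.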

Test [16] can be described thus: qHTS assay for identifying genotoxic compounds that show differential cytotoxicity against isogenic chicken DT40 cell lines with known DNA damage response pathways - Rad54/Ku70 mutant cell line (AID 743015). Note: nearly all actives have a fitted effect of over 60% in size. Note: potency is the fitted concentration of half-maximal effect.
Test [17] concerns the target Estrogen receptor (Homo sapiens) (UniProt P03372). Description: qHTS assay to identify small molecule antagonists of the estrogen receptor alpha (ER-alpha) signaling pathway (AID 743069; active = well fitted curve in the direction sought with a large enough effect in the signal ratio in the repeat runs, not every such curve was filed as active; the % refers to the signal ratio). In outline:
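Reporter cells (ER-alpha-bla, HEK293 background) are conditioned overnight in stripped-serum medium (2% charcoal-stripped FBS). Compound and 17beta-estradiol exposure runs 18 hr at 37C, 5% CO2.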

For test [18], the target named is Androgen receptor (Homo sapiens) (UniProt P10275). Description: qHTS assay to identify small molecule agonists of the androgen receptor (AR) signaling pathway (AID 743036; active = well fitted activation curve with a large enough effect in the signal ratio in the repeat runs, with a control signal flat, not every such curve was filed as active; the % refers to the signal ratio). In outline: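 Reporter line: GeneBLAzer AR-UAS-bla-GripTite (HEK293). Steps: plate cells, 4 h rest, add compounds, 16 h at 37C, add LiveBLAzer B/G substrate, 2 h at RT, read fluorescence.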
For test [19] the target is unchanged. Description: qHTS assay to identify small molecule antagonists of the androgen receptor (AR) signaling pathway (AID 743035; active = well fitted inhibition curve with a large enough effect in the signal ratio in the repeat runs, not every such curve was filed as active; the % refers to the signal ratio). In outline:
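Beta-lactamase FRET read (2 h RT incubation with LiveBLAzer B/G) following 16 h of compound plus R1881 treatment of AR-UAS-bla HEK293 cells, which had been pre-incubated 4 h at 37C.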

Test [20] shares this target. Description: qHTS assay to identify small molecule antagonists of the androgen receptor (AR) signaling pathway using the MDA cell line (AID 743042; note: nearly all actives have a fitted effect of over 55% in size). In outline: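 MDA-kb2 breast carcinoma cells carrying MMTV-luciferase (AR/GR responsive) were co-treated with compounds and the agonist R1881 for 16 h at 37C. Inhibition read as ONE-Glo luminescence; CellTiter-Fluor fluorescence measured in parallel for cytotoxicity.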
% is set by controls: 0 for no effect and ±100 for the full control effect.

Sequence of Aromatase (Homo sapiens) (P11511 whole entry, looked up): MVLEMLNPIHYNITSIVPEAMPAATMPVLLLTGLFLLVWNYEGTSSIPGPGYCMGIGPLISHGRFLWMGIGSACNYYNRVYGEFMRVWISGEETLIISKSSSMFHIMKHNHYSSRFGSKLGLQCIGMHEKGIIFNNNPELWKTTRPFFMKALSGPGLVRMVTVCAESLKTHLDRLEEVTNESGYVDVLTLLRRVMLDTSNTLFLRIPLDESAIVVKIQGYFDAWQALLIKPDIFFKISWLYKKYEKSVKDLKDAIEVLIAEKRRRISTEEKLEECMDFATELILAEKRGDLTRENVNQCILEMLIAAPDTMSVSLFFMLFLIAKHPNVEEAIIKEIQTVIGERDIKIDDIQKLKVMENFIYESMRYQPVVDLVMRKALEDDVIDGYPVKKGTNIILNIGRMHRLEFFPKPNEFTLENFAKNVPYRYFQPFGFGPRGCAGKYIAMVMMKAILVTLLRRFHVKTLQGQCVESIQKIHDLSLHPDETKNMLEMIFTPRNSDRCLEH
Sequence of Estrogen receptor (Homo sapiens) (P03372 whole entry, looked up): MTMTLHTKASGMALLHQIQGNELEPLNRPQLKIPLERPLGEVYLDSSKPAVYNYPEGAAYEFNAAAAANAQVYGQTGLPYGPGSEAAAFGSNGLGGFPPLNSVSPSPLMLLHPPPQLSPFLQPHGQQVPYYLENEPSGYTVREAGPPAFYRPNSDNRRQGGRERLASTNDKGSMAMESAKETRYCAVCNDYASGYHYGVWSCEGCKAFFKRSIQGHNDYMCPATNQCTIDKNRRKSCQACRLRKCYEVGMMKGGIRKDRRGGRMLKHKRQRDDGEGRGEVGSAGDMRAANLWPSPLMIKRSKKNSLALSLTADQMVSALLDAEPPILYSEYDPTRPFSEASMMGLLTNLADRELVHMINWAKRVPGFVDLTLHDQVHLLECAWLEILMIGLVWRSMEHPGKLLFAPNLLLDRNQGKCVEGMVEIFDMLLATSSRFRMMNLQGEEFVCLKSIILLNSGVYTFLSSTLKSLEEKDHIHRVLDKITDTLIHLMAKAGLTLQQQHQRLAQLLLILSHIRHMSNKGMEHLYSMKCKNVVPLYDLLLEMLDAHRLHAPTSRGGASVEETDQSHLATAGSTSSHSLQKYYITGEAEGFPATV
Sequence of Androgen receptor (Homo sapiens) (P10275 whole entry, looked up): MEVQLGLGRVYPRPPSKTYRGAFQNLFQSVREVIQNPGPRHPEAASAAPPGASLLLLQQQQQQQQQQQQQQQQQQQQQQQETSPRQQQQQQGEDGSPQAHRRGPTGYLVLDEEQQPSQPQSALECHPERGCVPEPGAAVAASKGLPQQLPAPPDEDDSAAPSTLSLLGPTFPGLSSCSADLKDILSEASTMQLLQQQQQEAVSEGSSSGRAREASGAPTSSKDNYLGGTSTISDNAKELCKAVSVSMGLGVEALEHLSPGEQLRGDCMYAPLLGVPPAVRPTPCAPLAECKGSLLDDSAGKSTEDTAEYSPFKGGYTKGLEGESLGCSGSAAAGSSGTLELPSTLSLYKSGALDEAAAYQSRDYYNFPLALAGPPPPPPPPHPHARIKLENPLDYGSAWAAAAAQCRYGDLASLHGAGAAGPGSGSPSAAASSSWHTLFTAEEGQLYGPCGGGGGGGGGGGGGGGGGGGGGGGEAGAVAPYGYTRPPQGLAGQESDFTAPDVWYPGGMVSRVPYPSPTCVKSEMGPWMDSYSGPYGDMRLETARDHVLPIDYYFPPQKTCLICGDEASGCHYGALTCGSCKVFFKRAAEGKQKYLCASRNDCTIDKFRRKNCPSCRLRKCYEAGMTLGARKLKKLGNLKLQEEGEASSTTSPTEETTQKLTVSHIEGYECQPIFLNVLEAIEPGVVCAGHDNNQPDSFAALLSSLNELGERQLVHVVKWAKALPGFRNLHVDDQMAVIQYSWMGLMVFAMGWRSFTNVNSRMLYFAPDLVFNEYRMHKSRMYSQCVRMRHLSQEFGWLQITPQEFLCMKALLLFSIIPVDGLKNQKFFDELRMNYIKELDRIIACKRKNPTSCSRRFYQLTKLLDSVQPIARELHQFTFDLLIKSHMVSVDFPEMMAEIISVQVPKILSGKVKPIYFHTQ

Consider `C#CC(C)(C)O`, for which the Potency result in [1], in test [2], in test [3], in test [4], in test [5] and in test [6] was “inactive” throughout. Moreover, the Potency result in test [7], in test [8], in [9] and in test [10] was “inactive” each time.
With `CCOC(=O)c1ncn2c1CN(C)C(=O)c1c(I)cccc1-2`, the Potency result in test [1], in test [11], in test [3], in [4], in test [5] and in test [7] was “inactive” throughout. Also, the Potency entry in test [12], in test [13], in test [15], in test [8], in test [9] and in [10] was “inactive” throughout. The activation in [14] (at 70.3 µM (top of the series)) was -3.09% (inactive).
For the compound `C=C(C)[C@H]1CN[C@H](C(=O)O)[C@H]1CC(=O)O`, the Potency entry in test [1], in [3], in test [4], in test [6], in test [7] and in test [12] was “inactive” in each case. Besides, the Potency entry in [13], in test [15], in test [8], in test [9] and in [10] was “inactive” in each case. Moreover, the activation in test [14] (at 70.3 µM (top of the series)) was 2.22% (inactive).
For `CC(C)(C)NC[C@H](O)c1ccc(O)cc1Cl`, the Potency result in test [2], in [11], in test [16], in test [3], in test [4] and in test [5] was “inactive” throughout. Also, the Potency result in [6], in test [7], in [12], in [8], in test [9] and in test [10] was “inactive” throughout.
Regarding `NNCc1ccccc1`, the Potency result in test [2], in test [11], in test [16], in [3], in [4] and in test [5] was “inactive” each time. Moreover, the Potency result in [12], in [13], in [8], in test [9] and in [10] was “inactive” in each case. Further, the Potency in test [14] was 62.3 µM (active).
As for `CCNc1nc(NCC)nc(SC)n1`, the Potency entry in [1], in test [3], in [4], in [5], in test [7] and in test [17] was “inactive” throughout. In addition, the Potency entry in test [12], in test [13], in [15], in test [8], in [9] and in [10] was “inactive” each time. Further, the activation in [14] (at 70.3 µM (top of the series)) is -15.9% (inactive).
Consider `CC[C@@H](CO)NC(=O)[C@@H]1C=C2c3cccc4[nH]cc(c34)C[C@H]2N(C)C1`, for which the Potency entry in [2], in test [11], in test [16], in test [4], in test [5] and in [7] was “inactive” each time. Further, the Potency entry in test [12], in test [13], in test [15], in test [8], in test [9] and in [10] was “inactive” in each case. Further, in test [18], the compound was classed as inactive. Further, the activation in test [14] (at 70.3 µM (top of the series)) is 2.56% (inactive).
With `CC(C)(C)c1cc(O)ccc1O`, the Potency in [2] was 4.22 µM (active) and 7.7 µM (active); in test [16], 6.68 µM (active) and 48.6 µM (active) and 12.2 µM (active); in test [3], “inactive and 26.8 µM (active)”; in test [5] it was 8.41 µM (active) and 68.6 µM (active) and 48.6 µM (active); in [6], 6.68 µM (active) and 61.1 µM (active) and 38.6 µM (active); in test [12], “inactive and 26.8 µM (active)”. Moreover, the Potency entry in test [9] is “inactive and 26.6 µM (active)”. The Potency result in test [4], in test [7], in test [17], in test [13], in [15] and in test [8] was “inactive” in each case. Also, the Potency result in test [10] is “inactive”.
With `CNC(=O)O/N=C(/CSC)C(C)(C)C`, the Potency entry in test [2], in [16], in test [3], in test [19], in test [4] and in test [20] was “inactive” throughout. Further, the Potency entry in test [5], in test [6], in [17], in test [12], in [13] and in [15] was “inactive” each time. Besides, the Potency entry in test [8], in [9] and in [10] was “inactive” throughout. Further, the outcome in test [18] was inactive. For the same compound, the Potency in [7] was 61.1 µM (active). In addition, the activation in test [14] (at 70.3 µM (top of the series)) is -5.87% (inactive).
For `CCC1(c2cccc(O)c2)CCCCN(C)C1` (stereo unspecified), the Potency entry in test [2], in [16], in test [3], in test [4], in test [5] and in test [6] was “inactive” each time. The Potency entry in [7], in test [12], in test [9] and in test [10] was “inactive” throughout.
On to `O=C(Cl)CCl`, for which the Potency entry in test [2], in test [11], in [16], in [3], in test [4] and in test [6] was “inactive” throughout. For the same compound, the Potency entry in test [7], in [12], in test [13], in test [15], in [8] and in test [9] was “inactive” in each case. The Potency result in [10] is “inactive”. Also, the activation in [14] (at 95 µM (top of the series)) is 0.754% (inactive).
In the case of `CCN[C@H](C)Cc1cccc(C(F)(F)F)c1`, the values for the Potency in [2], in test [11] and in test [16] were 60.9 µM (active), 30.5 µM (active) and 54.3 µM (active), respectively. In addition, the Potency entry in test [3], in test [4], in test [7], in test [17], in [12] and in test [13] was “inactive” throughout. Moreover, the Potency result in [15], in test [8], in test [9] and in test [10] was “inactive” in each case. The activation in test [14] (at 70.3 µM (top of the series)) is -8.58% (inactive).
With `C=C(Cl)CCl`, the Potency entry in test [2], in test [3], in test [4], in [6], in test [7] and in test [17] was “inactive” each time. Also, the Potency entry in test [12], in test [13], in [15], in [8], in [9] and in [10] was “inactive” each time. Also, in test [14] (at 70.3 µM (top of the series)), the activation was 0.667% (inactive).
Turning to `C=C1CC[C@@]2(O)[C@H]3Cc4ccc(O)c5c4[C@@]2(CCN3CC2CC2)[C@H]1O5`, the Potency result in test [2], in [16], in [3], in test [4], in [12] and in test [8] was “inactive” throughout. In addition, the Potency result in test [9] and in test [10] was “inactive” throughout.
Regarding `CCCCOC(C)=O`, the Potency result in test [2], in [16], in [3], in [4], in test [5] and in [6] was “inactive” in each case. The Potency result in [7], in test [17], in [12], in test [13], in test [15] and in test [8] was “inactive” in each case. Also, the Potency result in test [9] and in test [10] was “inactive” in each case. In addition, the activation in [14] (at 95 µM (top of the series)) is -9.13% (inactive).
Take `CCC(=O)OC1(c2ccccc2)CCN(C)CC1`: the Potency entry in [16], in [3], in test [4], in [6], in test [7] and in test [12] was “inactive” in each case. Moreover, the Potency entry in test [8], in test [9] and in [10] was “inactive” each time.
